# Assay results reported in PubChem BioAssay (NCATS).
# Records with an inconclusive call do not appear. Where a call stands in place of a potency, no number is given. Calls of active or inactive are those of the source. Unless noted, calls follow the shape of the dose curve; as a rule, active = well fitted activation curve with a large enough effect; inconclusive = small, poorly fitted or top-dose-only effect; inactive = flat fitted curve, though single readings scatter.
# System: not listed separately
# Experiment: Validation screen for small molecules that induce DNA re-replication in SW480 colon adenocarcinoma cells (AID 504364)
# Conditions: DNA re-replication phenotype (high-content imaging); series mostly up to 46.1 µM
# Summary of the method: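 Hoechst-stained SW480 nuclei, imaged at 405 nm excitation after 48 hr compound exposure, were counted for elevated DNA content as the re-replication signal.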
row,Structure (SMILES),Potency
1,Oc1ccc2c3c1O[C@H]1c4oc5ccccc5c4C[C@@]4(O)C(C2)N(CC2CC2)CCC314 (stereo not given in full),inactive
2,C=CCN1CCC23c4c5ccc(O)c4O[C@H]2C(=O)CC[C@@]3(O)C1C5 (stereo not given in full),inactive
3,C#CCN[C@H](C)Cc1ccccc1,inactive
4,Cc1sc2ccccc2c1CC1=NCCN1,inactive
5,Ic1ccccc1CNC1C2CCN(CC2)C1C(c1ccccc1)c1ccccc1 (stereo not given),inactive
6,COC(=O)N1CCN(C(=O)Cc2ccc(Cl)c(Cl)c2)C(CN2CCCC2)C1 (stereo not given),inactive
7,N[C@@H](CCl)C(=O)O,inactive
8,CC(=O)NBr,inactive
9,Oc1ccc2c3c1O[C@H]1c4[nH]c5ccccc5c4C[C@@]4(O)C(C2)N(CC2CC2)CCC314 (stereo not given in full),inactive
10,CCS(=O)(=O)Nc1cccc(C(=C2CCCCC2)c2cnc[nH]2)c1,inactive
11,OCc1cnc[nH]1,inactive
12,NC(Cc1cc(O)c(O)cc1O)C(=O)O (stereo not given),inactive
13,CN1CCc2cccc(Cl)c2CC1,inactive
14,NCCCP(=O)(O)O,inactive
15,C[N+](C)(C)CC#CCOC(=O)Nc1cccc(Cl)c1,inactive
16,C[C@H](Cc1ccc2c(c1)OC(C(=O)O)(C(=O)O)O2)NC[C@H](O)c1cccc(Cl)c1,inactive
17,NNC(=O)c1ccc(O)cc1,inactive
18,N[C@@]1(C(=O)O)CC[C@@H](C(=O)O)C1,inactive
19,CC1(C(=O)O)C2CCC(O2)C1(C)C(=O)O (stereo not given),inactive
20,NC(=O)COc1c(F)cc(SCCNS(=O)(=O)c2ccccc2)cc1F,inactive

row,Structure (SMILES),Potency
1,C[Se]C[C@H](N)C(=O)O,inactive
2,CCCN(CCC)CCc1ccc(O)c(O)c1,inactive
3,COc1ccc2[nH]cc(CCN)c2c1,inactive
4,C[C@H](N)CN1CCc2ccc(Br)cc21,inactive
5,NC(N)=NOCC[C@H](N)C(=O)O,inactive
6,CCCN(CCC)[C@@H]1CCc2cccc(O)c2C1,inactive
7,CC(Cc1ccc(OCC(=O)O)cc1)NCC(O)c1cccc(Cl)c1 (stereo not given),inactive
8,NNC(N)=O,inactive
9,Nc1ccc(CCN2CCN(c3cccc(C(F)(F)F)c3)CC2)cc1,inactive
10,NC(=O)c1ccc(OCC(O)CN2CC=C(c3ccc(F)cc3)CC2)cc1 (stereo not given),inactive
11,CCCCCCCCCCCCCC(=O)O[C@@H]1[C@@H](C)[C@@]2(O)[C@@H](C=C(CO)C[C@@]3(O)C(=O)C(C)=C[C@@H]23)C2C(C)(C)[C@@]21OC(C)=O (stereo not given in full),inactive
12,NCC(CP(=O)(O)O)c1ccc(Cl)cc1 (stereo not given),inactive
13,NCC(O)c1cc(O)c(O)cc1F (stereo not given),inactive
14,C/C(O)=C(\C#N)C(=O)Nc1cc(Br)ccc1Br,inactive
15,CC12NC(Cc3ccccc31)c1ccccc12 (stereo not given),inactive
16,C=CCN1CC[C@]23c4c5ccc(O)c4O[C@H]2/C(=N/NC(=O)c2ccccc2)CC[C@@]3(O)[C@H]1C5,inactive
17,COc1ccc2[nH]c3c(c2c1)CCNC3,inactive
18,CCOC(=O)c1ncn2c1[C@@H]1CCCN1C(=O)c1cc(OC)ccc1-2,inactive
19,C[N+]1(C)CCN(c2ccccc2)CC1,inactive
20,CN(C(=O)Cc1ccc(Cl)c(Cl)c1)C(CN1CCCC1)c1cccc(OCC(=O)O)c1 (stereo not given),inactive

# Target: Peptidyl-prolyl cis-trans isomerase NIMA-interacting 1 (Homo sapiens) (UniProt Q13526)
# Experiment: qHTS Validation Assay to Find Inhibitors of Pin1 (AID 504536; active = well fitted inhibition curve with a large enough effect in the polarisation, with a control signal flat, not every such curve was filed as active; the % refers to the polarisation; also: potency is read from the fitted curve at half-maximal effect)
# Conditions: Pin1 fluorescence polarization peptide binding assay; series mostly up to 57.5 µM
# Summary of the method: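 Fluorescence polarization competition: compounds (titration) displace HiFluor-488-labeled Pin1-1b peptide from Pin1 (0.3 uM final) in pH 7.5 HEPES buffer with DTT, 10 min at room temperature; %Activity normalized to no-enzyme wells, curves fitted.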
# Peptidyl-prolyl cis-trans isomerase NIMA-interacting 1 (Homo sapiens), sequence (Q13526 whole entry, looked up): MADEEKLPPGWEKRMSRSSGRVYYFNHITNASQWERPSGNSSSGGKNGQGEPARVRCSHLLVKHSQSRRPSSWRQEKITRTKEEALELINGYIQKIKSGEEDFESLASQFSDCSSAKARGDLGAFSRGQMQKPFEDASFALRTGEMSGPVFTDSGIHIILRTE
row,Structure (SMILES),Potency
1,Oc1ccc2c3c1O[C@H]1c4oc5ccccc5c4C[C@@]4(O)C(C2)N(CC2CC2)CCC314 (stereo not given in full),inactive
2,C=CCN1CCC23c4c5ccc(O)c4O[C@H]2C(=O)CC[C@@]3(O)C1C5 (stereo not given in full),inactive
3,C#CCN[C@H](C)Cc1ccccc1,inactive
4,Cc1sc2ccccc2c1CC1=NCCN1,inactive
5,Ic1ccccc1CNC1C2CCN(CC2)C1C(c1ccccc1)c1ccccc1 (stereo not given),inactive
6,COC(=O)N1CCN(C(=O)Cc2ccc(Cl)c(Cl)c2)C(CN2CCCC2)C1 (stereo not given),inactive
7,N[C@@H](CCl)C(=O)O,inactive
8,CC(=O)NBr,inactive
9,Oc1ccc2c3c1O[C@H]1c4[nH]c5ccccc5c4C[C@@]4(O)C(C2)N(CC2CC2)CCC314 (stereo not given in full),inactive
10,CCS(=O)(=O)Nc1cccc(C(=C2CCCCC2)c2cnc[nH]2)c1,inactive
11,OCc1cnc[nH]1,inactive
12,NC(Cc1cc(O)c(O)cc1O)C(=O)O (stereo not given),1.69 µM (active)
13,CN1CCc2cccc(Cl)c2CC1,inactive
14,NCCCP(=O)(O)O,inactive
15,C[N+](C)(C)CC#CCOC(=O)Nc1cccc(Cl)c1,inactive
16,C[C@H](Cc1ccc2c(c1)OC(C(=O)O)(C(=O)O)O2)NC[C@H](O)c1cccc(Cl)c1,inactive
17,NNC(=O)c1ccc(O)cc1,inactive
18,N[C@@]1(C(=O)O)CC[C@@H](C(=O)O)C1,inactive
19,CC1(C(=O)O)C2CCC(O2)C1(C)C(=O)O (stereo not given),inactive
20,NC(=O)COc1c(F)cc(SCCNS(=O)(=O)c2ccccc2)cc1F,inactive

row,Structure (SMILES),Potency
1,C[Se]C[C@H](N)C(=O)O,inactive
2,CCCN(CCC)CCc1ccc(O)c(O)c1,inactive
3,COc1ccc2[nH]cc(CCN)c2c1,inactive
4,C[C@H](N)CN1CCc2ccc(Br)cc21,inactive
5,NC(N)=NOCC[C@H](N)C(=O)O,inactive
6,CCCN(CCC)[C@@H]1CCc2cccc(O)c2C1,inactive
7,CC(Cc1ccc(OCC(=O)O)cc1)NCC(O)c1cccc(Cl)c1 (stereo not given),inactive
8,NNC(N)=O,inactive
9,Nc1ccc(CCN2CCN(c3cccc(C(F)(F)F)c3)CC2)cc1,inactive
10,NC(=O)c1ccc(OCC(O)CN2CC=C(c3ccc(F)cc3)CC2)cc1 (stereo not given),inactive
11,CCCCCCCCCCCCCC(=O)O[C@@H]1[C@@H](C)[C@@]2(O)[C@@H](C=C(CO)C[C@@]3(O)C(=O)C(C)=C[C@@H]23)C2C(C)(C)[C@@]21OC(C)=O (stereo not given in full),inactive
12,NCC(CP(=O)(O)O)c1ccc(Cl)cc1 (stereo not given),inactive
13,NCC(O)c1cc(O)c(O)cc1F (stereo not given),inactive
14,C/C(O)=C(\C#N)C(=O)Nc1cc(Br)ccc1Br,inactive
15,CC12NC(Cc3ccccc31)c1ccccc12 (stereo not given),inactive
16,C=CCN1CC[C@]23c4c5ccc(O)c4O[C@H]2/C(=N/NC(=O)c2ccccc2)CC[C@@]3(O)[C@H]1C5,inactive
17,COc1ccc2[nH]c3c(c2c1)CCNC3,inactive
18,CCOC(=O)c1ncn2c1[C@@H]1CCCN1C(=O)c1cc(OC)ccc1-2,inactive
19,C[N+]1(C)CCN(c2ccccc2)CC1,inactive
20,CN(C(=O)Cc1ccc(Cl)c(Cl)c1)C(CN1CCCC1)c1cccc(OCC(=O)O)c1 (stereo not given),inactive
